CBX7 inh = CBX7 chromodomain binding inhibitors, primary screen, biochemical, AlphaScreen | 1.1% of 66,000 active | AID 1224903, 2016 | normalised signal (fraction of DMSO) (concentration not given with the values) | Chromobox protein homolog 7 (Homo sapiens), O95931 | AlphaScreen His6-CBX7 / biotin-H3K27me3 peptide binding; active compounds read low; in the data active = normalised signal below about 0.5
Target sequence (O95931 whole entry, looked up): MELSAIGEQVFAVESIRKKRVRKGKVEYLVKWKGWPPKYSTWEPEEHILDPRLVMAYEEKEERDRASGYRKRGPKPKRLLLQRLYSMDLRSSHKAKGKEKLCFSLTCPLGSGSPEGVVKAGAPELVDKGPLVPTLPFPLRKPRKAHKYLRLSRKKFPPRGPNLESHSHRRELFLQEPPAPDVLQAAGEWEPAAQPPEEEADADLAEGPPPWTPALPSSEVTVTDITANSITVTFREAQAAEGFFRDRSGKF
Of the large screens only hits and unclear results are named; the others gave an inactive call; ! = repeats disagree. The entries come from a sample that favours hits as a whole.

CCc1ccccc1NC(=O)Nc1cc2sccc2n1C	none
CCN(Cc1ccccc1)S(=O)(=O)c1ccc(C(=O)Nc2nnc(-c3cccs3)o2)cc1	none
Cc1cc(N2CCC(C(=O)O)CC2)n2nc(C)c(-c3ccc(Cl)cc3)c2n1	none
CCn1cnc2cc(NCc3ccc(C)cc3)ccc21	none
CCCOc1cccc(-c2cc(C(=O)O)c3ccccc3n2)c1	none
C=Cc1ccc(-c2csc(Nc3ccccc3)n2)cc1	none
Cc1cc(N2CC(C)CC(C)C2)nc2ccc(NC(=O)CCC(=O)Nc3ccc(F)c(Cl)c3)cc12 (stereo unspecified)	none
Cc1ccc(S(=O)(=O)c2nc(C)oc2NCc2ccco2)cc1	none
CCc1nc2c(cnn2-c2ccc(C)cc2)c(=O)n1-c1ccc(OC)cc1	none
Clc1ccc(Nc2c(-c3ccccn3)nc3ccc(Cl)cn23)cc1	none
CCOC(=O)c1ccc(NC(=O)CCc2c(C)nc3cc(-c4ccccc4)nn3c2C)cc1	none
Cc1ccn2c(NC3CCCCC3)c(-c3ccccn3)nc2c1	CBX7 inh 0.46
COCCCNC(=O)C1CCCN(c2nc3ccccc3[nH]2)C1 (stereo unspecified)	none
COC(=O)c1c[nH]n2c(=O)c(Cc3ccc(F)cc3Cl)c(C)nc12	none
CC1CCCCN1CCNC(=O)Cn1nc(-c2ccc(Cl)cc2)ccc1=O (stereo unspecified)	none
O=C(Nc1ccc2c(c1)nc1n2CCN(Cc2ccccc2)C1)c1ccc(F)cc1	none
COc1ccccc1Nc1nc(-c2cc3cc(Br)ccc3oc2=O)cs1	none
Cc1cc2ncn(CC(O)COc3ccccc3C)c2cc1C (stereo unspecified)	CBX7 inh 0.17
O=C(CCCN1C(=O)c2cccnc2C1=O)N1CCN(c2ccccc2)CC1	CBX7 inh 0.49
Cc1ccn2c(-c3csc(Nc4ccccc4)n3)c(C)nc2c1	none
CC1CCCCN1C(=O)c1cc2n(n1)C(C(F)(F)F)CC(c1cccs1)N2 (stereo unspecified)	none
COCCNC(=O)Cc1ccc(NC2=NC3CS(=O)(=O)CC3S2)cc1 (stereo unspecified)	none
CN(Cc1ccccc1)C(=O)C1CCN(C(=O)c2cc3sccc3n2Cc2ccc(F)cc2)CC1	none
COc1cccc(-c2nn(C)c3sc(C(=O)Nc4cccc(C(F)(F)F)c4)cc23)c1	none
COC(=O)c1c[nH]n2c(NC3CCCCC3)c(-c3cccc(OC)c3)nc12	none
CCC1c2ccc(C)n2CCN1C(=O)Nc1ccccc1C(F)(F)F (stereo unspecified)	none
CCCCOc1ccc(-c2nc3ncccn3c2NC2CCCC2)cc1	none
O=C(CNC1CCCCC1)Nc1c2c(nc3c1CCC3)CCCC2	CBX7 inh 0.34
COc1cc(Nc2nc(-c3ccc(Cl)cc3)cs2)c(OC)cc1Cl	none
Cc1ccc(-n2cc(-c3ccc4c(c3)OCO4)nc2SCC(=O)Nc2ccc3c(c2)OCO3)cc1	none
O=C1c2ccccc2C(Nc2ccc(Br)cc2)N1c1cccnc1 (stereo unspecified)	none
COc1ccc(NC(=O)c2c(NCc3cccnc3)sc3c2CCCC3)c(OC)c1	CBX7 inh 0.31
COc1cccc(CNc2ccc3c(c2)nc(C)n3C)c1OC	none
COc1ccc(C2c3c(-c4ccccc4)n[nH]c3C(=O)N2c2ccccc2)cc1 (stereo unspecified)	CBX7 inh 0.38
COc1ccc(Nc2cc(C(=O)NC(C)c3ccc4c(c3)OCCO4)c3ccccc3n2)c(OC)c1 (stereo unspecified)	none
COC(=O)c1c[nH]n2c(NC3CCCC3)c(-c3ccc(F)cc3)nc12	CBX7 inh 0.28
OC(CN1CCCCC1)Cn1c2ccccc2c2ccccc21 (stereo unspecified)	none
C=CCn1c(=N)n(CC(O)c2ccc(Cl)cc2)c2ccccc21 (stereo unspecified)	none
CCOc1cc2c(cc1OCC)C(c1ccc(-c3ccccc3)cc1)NCC2 (stereo unspecified)	none
CC(C)NC(=O)c1cn(C2CCCC2)c(=O)c2c1c1ccccc1n2C	none
O=C(NCc1ccc(F)cc1)c1ccc2c(c1)N(Cc1ccccc1F)C(=O)CS2	none
CC(C(=O)NCc1ccc(F)cc1)N1C(=O)CC(C)(C)Sc2ccccc21 (stereo unspecified)	none
CCc1ccccc1NC(=O)CCc1c(C)nc2ncnn2c1C	none
COc1cccc(NC2c3ccccc3C(=O)N2c2cccnc2)c1 (stereo unspecified)	none
C1=CC2=C(CO1)OCc1c2[nH]c2ccc3ccccc3c12	CBX7 inh 0.43
CCCCN(CCCC)S(=O)(=O)c1ccc(C(=O)Nc2nnc(CC)o2)cc1	CBX7 inh 0.051
O=C(NCc1nnc(SCC(=O)N2CCCC2)o1)c1cccs1	none
CC(C)CSc1oc(-c2ccc(F)cc2)nc1S(=O)(=O)c1ccccc1	none
COc1ccc(-n2cnc3cc(NCc4nc5ccccc5n4C)ccc32)cc1	CBX7 inh 0.41
CCOc1cc2c(cc1OC)C(c1ccc3c(c1)OCO3)NCC2 (stereo unspecified)	none
Cc1nc2ccccn2c1-c1csc(Nc2ccc(N(C)C)cc2)n1	CBX7 inh 0.47
CCCCc1nn(-c2ccccc2F)c2c1C(=O)CCC2	none
CCCCCSc1nnc2c(n1)OC=Nc1ccc(Br)cc1-2	none
O=S(=O)(Nc1cccc2cccnc12)c1ccccc1O	CBX7 inh 0
Fc1ccc(-c2[nH]c(-c3c[nH]c4ccccc34)nc2-c2ccccc2)cc1	CBX7 inh 0.42
Cc1onc(-c2c(F)cccc2Cl)c1C(=O)NCC1COc2ccccc2O1 (stereo unspecified)	CBX7 inh 0.47
Brc1ccc(Nc2nc(-c3ccc(Br)cc3)cs2)cc1	none
CC1CCN(C(=O)c2nn3c(c2Cl)NC(c2cccs2)CC3C(F)(F)F)CC1 (stereo unspecified)	none
Cc1cccc(C)c1Nc1c(-c2ccccn2)nc2ccc(Cl)cn12	none
Cc1oc(-c2cccc(Cl)c2)nc1CN1CCC(C(=O)NCCCN2CCOCC2)CC1	none
CCc1ccc(N(CC)C(=O)c2cn(CC(C)C)c(=O)c3cc(OC)c(OC)cc23)cc1	none
Cc1ccn2c(Nc3ccc4c(c3)OCO4)c(-c3ccsc3)nc2c1	none
O=C(Cn1ncc2c1-c1ccccc1OC2)N1CCN(c2ncccn2)CC1	none
CC(=O)Nc1ccc(NS(=O)(=O)c2cccc3cccnc23)cc1	none
Cc1ccc(-c2[nH]c(-c3ccc(Cl)cc3)nc2SCC(=O)Nc2nccs2)cc1	none
COC(=O)c1c[nH]n2c(NC3CCCC3)c(-c3ccc(C)cc3)nc12	none
Cc1cccc(NC(=O)CSc2nnc(CNC(=O)COc3ccc(Cl)cc3)o2)c1	none
COC(=O)c1c[nH]n2c(NC3CCCCCC3)c(-c3cccc(OC)c3)nc12	CBX7 inh 0.5
CC1(C)CC(=O)c2cnc(NCCc3ccccc3)nc2C1	none
COc1ccc(-n2cnc3cc(Nc4nnc(C)c5ccccc45)ccc32)cc1	none
CCN(CC)S(=O)(=O)c1ccc(C(=O)Nc2nc3ccc4nc(C)sc4c3s2)cc1	none
COc1ccc(-c2cn(-c3ccccc3)c(SCC(=O)Nc3ccc(F)cc3)n2)cc1OC	none
O=S(=O)(c1ccc(-n2ccc(-c3ccc(Cl)cc3)n2)cc1)N(CCO)CCO	none
Cc1cc(NCCc2ccccc2)nc2cc(O)ccc12	none
COc1cc(C(=O)NCc2nnc(SCC(=O)Nc3ccc(Cl)cc3)o2)cc(OC)c1OC	none
CCOC(=O)c1cccc(NC(=O)C2CCN(S(=O)(=O)c3cccc4cccnc34)CC2)c1	none
Cc1cccc(C)c1Nc1c(-c2ccccn2)nc2ccc(Br)cn12	CBX7 inh 0.437
COc1ccc(C2C(Oc3ccc(Cl)cc3C)C(=O)N2c2cccc(C(F)(F)F)c2)cc1OC (stereo unspecified)	none
CC(Cc1c[nH]c2ccccc12)NC(=O)C(c1ccccc1)c1ccccc1 (stereo unspecified)	none
CCOC(=O)C1CCN(S(=O)(=O)c2ccc3c(c2)C(=O)NCC(=O)N3)CC1	none
COc1cc(-c2nnc3ccc4ccccc4n23)ccc1OCc1ccccc1	none
CCc1nnc(NC(=O)c2ccc(S(=O)(=O)N(C)C)cc2)o1	CBX7 inh 0.042

From PubChem
